Laboratory results: PubChem BioAssay (EPA / NIEHS)
Inconclusive results are not listed. Active and inactive are the calls of the source. The calls were made as follows, unless noted: active = hit-call score of the fitted dose curve at least 0.9, where 1 is the maximum; inconclusive = response in the unintended direction; inactive = score below 0.9.

Tests used:
[1] = molecular target: Nuclear receptor subfamily 1 group I member 3 (Homo sapiens) (UniProt Q14994); assay: ATG_CAR_TRANS: Attagene TRANS-FACTORIAL HepG2 Assay for human Constitutive Androstane Receptor (CAR) (AID 2282969); conditions: HepG2 Attagene TRANS-FACTORIAL CAR reporter;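 also: activators raise reporter mRNA above DMSO so AC50 marks induction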
In short: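 Readout is reporter mRNA induction, quantified by fluorescent primer extension and capillary electrophoresis after RT-PCR. Cells were HepG2 transiently carrying chimeric NR-Gal4 constructs with GAL4-UAS reporters, treated for 24 h; activity scored upward from DMSO.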

[2] = molecular target: X-box-binding protein 1 (Homo sapiens) (UniProt P17861); assay: ATG_Xbp1_CIS: Attagene CIS-FACTORIAL HepG2 Assay for human X-box Binding Protein 1 (XBP1) (AID 2282972; active = hit-call score of the fitted dose curve at least 0.9, where 1 is the maximum; inactive = score below 0.9); conditions: HepG2 XBP1 cis-element reporter, Attagene multiplex; actives raise or lower the signal
X-box-binding protein 1 (Homo sapiens), sequence (P17861 whole entry, looked up): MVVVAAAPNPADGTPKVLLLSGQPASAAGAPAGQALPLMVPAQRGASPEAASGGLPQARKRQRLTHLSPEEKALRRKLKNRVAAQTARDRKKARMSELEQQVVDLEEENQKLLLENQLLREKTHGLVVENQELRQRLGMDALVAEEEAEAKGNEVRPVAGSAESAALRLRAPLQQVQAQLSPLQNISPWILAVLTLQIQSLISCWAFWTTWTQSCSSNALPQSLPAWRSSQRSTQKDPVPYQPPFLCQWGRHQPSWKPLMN
In short: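 HepG2 cells transiently transfected with cis-regulated multiple reporter transcription units; endogenous transcription factor activity measured 24 hours after chemical dosing. Reporter mRNA quantified by RT-PCR, 6-FAM primer extension, HpaI digestion and capillary electrophoresis; bidirectional fitting versus DMSO.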

[3] = molecular target: Androgen receptor (Homo sapiens) (UniProt P10275); assay: ATG_AR_TRANS: Attagene TRANS-FACTORIAL HepG2 Assay for human Androgen Receptor (AR) (AID 2282973); conditions: HepG2 Attagene TRANS-FACTORIAL AR reporter transcription
Androgen receptor (Homo sapiens), sequence (P10275 whole entry, looked up, the tested form may be a part): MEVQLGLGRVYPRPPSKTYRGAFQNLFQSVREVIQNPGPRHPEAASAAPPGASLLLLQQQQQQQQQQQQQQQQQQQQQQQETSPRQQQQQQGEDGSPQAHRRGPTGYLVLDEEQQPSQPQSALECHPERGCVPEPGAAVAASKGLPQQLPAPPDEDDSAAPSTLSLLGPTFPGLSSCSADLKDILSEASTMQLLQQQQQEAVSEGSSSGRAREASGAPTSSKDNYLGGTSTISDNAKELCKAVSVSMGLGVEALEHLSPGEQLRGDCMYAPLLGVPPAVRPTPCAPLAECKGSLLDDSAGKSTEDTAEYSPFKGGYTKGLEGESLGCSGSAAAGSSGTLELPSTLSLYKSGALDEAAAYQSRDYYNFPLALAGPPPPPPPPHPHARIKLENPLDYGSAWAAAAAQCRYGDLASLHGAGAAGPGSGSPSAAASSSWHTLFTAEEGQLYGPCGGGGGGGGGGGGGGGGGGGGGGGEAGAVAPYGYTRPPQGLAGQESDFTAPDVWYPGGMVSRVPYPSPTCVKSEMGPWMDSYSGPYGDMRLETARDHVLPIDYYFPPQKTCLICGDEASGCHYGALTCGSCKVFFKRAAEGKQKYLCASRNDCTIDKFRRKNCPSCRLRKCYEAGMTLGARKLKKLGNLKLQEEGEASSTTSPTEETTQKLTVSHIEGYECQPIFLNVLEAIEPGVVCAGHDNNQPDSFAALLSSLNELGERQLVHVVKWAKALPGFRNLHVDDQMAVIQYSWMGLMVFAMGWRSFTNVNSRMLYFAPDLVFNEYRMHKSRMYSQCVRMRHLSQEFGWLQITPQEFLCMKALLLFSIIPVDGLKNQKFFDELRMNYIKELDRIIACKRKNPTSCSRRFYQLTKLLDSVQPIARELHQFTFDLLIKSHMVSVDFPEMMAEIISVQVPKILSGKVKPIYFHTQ
In short: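 Transfected HepG2, 24 h treatment, chimeric NR-Gal4 driving GAL4-UAS reporters. mRNA induction by RT-PCR/capillary electrophoresis fluorescence; DMSO as negative control and baseline.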

[4] = ATG_GAL4_TRANS: Attagene TRANS-FACTORIAL HepG2 Assay for GAL4 (Internal Marker) (AID 2282976); conditions: HepG2 Attagene TRANS GAL4 internal marker reporter
In short: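 Fluorescence from capillary electrophoresis of labelled RT-PCR products quantifies reporter mRNA induction after 24 h dosing of HepG2 cells carrying transfected GAL4-UAS reporter transcription units. Vehicle DMSO serves as baseline.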

[5] = molecular target: Estrogen-related receptor gamma (Homo sapiens) (UniProt P62508); assay: ATG_ERRg_TRANS: Attagene TRANS-FACTORIAL HepG2 Assay for human Estrogen-Related Receptor gamma (ERRg) (AID 2282977); conditions: HepG2 Attagene TRANS reporter, ERRg transactivation;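 also: hits increase reporter signal over DMSO so potencies reflect activators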
Estrogen-related receptor gamma (Homo sapiens), sequence (P62508 whole entry, looked up, the tested form may be a part): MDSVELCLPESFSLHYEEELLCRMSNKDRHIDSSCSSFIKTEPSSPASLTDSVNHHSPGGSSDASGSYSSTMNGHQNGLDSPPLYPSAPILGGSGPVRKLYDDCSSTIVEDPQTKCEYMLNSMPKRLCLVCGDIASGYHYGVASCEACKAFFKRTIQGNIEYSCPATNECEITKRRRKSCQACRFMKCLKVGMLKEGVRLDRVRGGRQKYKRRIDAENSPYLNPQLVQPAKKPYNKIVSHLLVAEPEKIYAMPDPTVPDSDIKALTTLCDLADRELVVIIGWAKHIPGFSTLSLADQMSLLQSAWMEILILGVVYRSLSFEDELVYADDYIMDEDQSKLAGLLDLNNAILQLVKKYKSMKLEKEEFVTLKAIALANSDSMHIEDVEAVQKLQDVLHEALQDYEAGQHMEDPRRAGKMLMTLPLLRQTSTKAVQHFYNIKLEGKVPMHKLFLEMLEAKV
In short: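 HepG2 cells transiently transfected with multiplexed GAL4-UAS reporter units driven by chimeric NR-Gal4 proteins; 24 h exposure. Reporter mRNA quantified by RT-PCR, fluorescent labelling, HpaI digestion and capillary electrophoresis; gain of signal vs DMSO.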

[6] = molecular target: Glucocorticoid receptor (Homo sapiens) (UniProt P04150); assay: ATG_GR_TRANS: Attagene TRANS-FACTORIAL HepG2 Assay for human Glucocorticoid Receptor (GR) (AID 2282978); conditions: HepG2 Attagene TRANS GR reporter, mRNA transcription;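 also: activators score as hits since higher reporter transcript over DMSO is fitted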
Glucocorticoid receptor (Homo sapiens), sequence (P04150 whole entry, looked up, the tested form may be a part): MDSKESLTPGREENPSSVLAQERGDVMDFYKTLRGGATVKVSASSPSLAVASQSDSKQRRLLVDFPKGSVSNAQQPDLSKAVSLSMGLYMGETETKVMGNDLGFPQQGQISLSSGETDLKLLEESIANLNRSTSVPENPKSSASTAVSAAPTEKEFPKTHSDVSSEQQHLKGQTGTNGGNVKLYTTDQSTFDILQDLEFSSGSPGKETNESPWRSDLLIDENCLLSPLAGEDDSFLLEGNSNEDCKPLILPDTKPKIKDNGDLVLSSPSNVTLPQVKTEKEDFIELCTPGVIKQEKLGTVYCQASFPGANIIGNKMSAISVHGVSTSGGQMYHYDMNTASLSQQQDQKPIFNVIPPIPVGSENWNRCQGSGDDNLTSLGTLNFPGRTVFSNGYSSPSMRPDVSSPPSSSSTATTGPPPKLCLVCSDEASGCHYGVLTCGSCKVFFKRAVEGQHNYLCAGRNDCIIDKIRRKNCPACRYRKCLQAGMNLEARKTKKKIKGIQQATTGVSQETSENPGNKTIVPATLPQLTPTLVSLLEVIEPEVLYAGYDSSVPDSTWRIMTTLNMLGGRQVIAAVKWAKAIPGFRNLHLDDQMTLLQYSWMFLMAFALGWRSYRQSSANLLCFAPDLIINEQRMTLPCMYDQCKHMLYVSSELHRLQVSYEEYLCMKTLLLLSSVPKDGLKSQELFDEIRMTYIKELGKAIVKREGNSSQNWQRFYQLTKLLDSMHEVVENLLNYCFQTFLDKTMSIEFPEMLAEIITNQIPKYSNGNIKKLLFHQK
In short: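 HepG2 cells transiently transfected with multiplexed reporter units in which chimeric NR-GAL4 proteins drive GAL4-UAS reporters; 24 h compound exposure. Reporter mRNA measured by RT-PCR, 6-FAM labelling, HpaI digestion and capillary electrophoresis; gain-of-signal fitted versus DMSO.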

[7] = molecular target: Bile acid receptor (Homo sapiens) (UniProt Q96RI1); assay: ATG_FXR_TRANS: Attagene TRANS-FACTORIAL HepG2 Assay for Farnesoid X Receptor (FXR) (AID 2282979); conditions: HepG2 Attagene TRANS FXR-GAL4 reporter transcription;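 also: hits raise reporter mRNA above DMSO so AC50 marks FXR activation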
Bile acid receptor (Homo sapiens), sequence (Q96RI1 whole entry, looked up, the tested form may be a part): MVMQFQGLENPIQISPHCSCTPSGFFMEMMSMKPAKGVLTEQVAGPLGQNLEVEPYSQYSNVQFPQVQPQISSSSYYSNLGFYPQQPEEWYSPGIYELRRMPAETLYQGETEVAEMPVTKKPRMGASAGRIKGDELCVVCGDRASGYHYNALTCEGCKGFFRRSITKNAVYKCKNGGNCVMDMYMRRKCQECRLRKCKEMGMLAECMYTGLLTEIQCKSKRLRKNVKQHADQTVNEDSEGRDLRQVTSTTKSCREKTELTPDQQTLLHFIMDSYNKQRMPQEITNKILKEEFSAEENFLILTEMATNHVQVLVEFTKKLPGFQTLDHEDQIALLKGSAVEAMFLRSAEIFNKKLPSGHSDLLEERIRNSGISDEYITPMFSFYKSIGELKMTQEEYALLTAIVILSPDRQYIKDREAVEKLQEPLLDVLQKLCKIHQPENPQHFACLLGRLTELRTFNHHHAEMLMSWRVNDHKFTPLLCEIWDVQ
In short: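 Chimeric FXR-GAL4 activity in transiently transfected human HepG2 liver cells is scored as induction of reporter mRNA after 24 h of dosing. Detection uses RT-PCR with fluorescent labelling and capillary electrophoresis, with DMSO serving as baseline.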

[8] = molecular target: Oxysterols receptor LXR-beta (Homo sapiens) (UniProt P55055); assay: ATG_LXRb_TRANS: Attagene TRANS-FACTORIAL HepG2 Assay for human Liver X Receptor beta (LXRb) (AID 2282981); conditions: HepG2 Attagene TRANS GAL4-LXRb reporter, mRNA
In short: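 Transient transfection HepG2 (multiplexed RTUs, GAL4-UAS); NR-Gal4 chimera; 24 h exposure; RNA → RT-PCR → 6-FAM primer extension → HpaI → CE; increase vs DMSO.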

[9] = ATG_M_06_TRANS: Attagene TRANS-FACTORIAL HepG2 Assay for M06 Transcription Factor (Internal Marker) (AID 2282983); conditions: HepG2 Attagene TRANS M06 internal marker reporter;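 also: reporter transcript level by RT-PCR then capillary electrophoresis fluorescence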
In short: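 Measured by capillary electrophoresis of fluorescently labelled RT-PCR products, this endpoint reflects reporter mRNA in HepG2 cells harbouring exogenous NR-GAL4 reporter constructs after 24 h exposure, with DMSO as baseline.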

[10] = ATG_M_32_TRANS: Attagene TRANS-FACTORIAL HepG2 Assay for M32 Transcription Factor (Internal Marker) (AID 2282984); conditions: HepG2 Attagene TRANS M32 internal marker reporter;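 also: transcript level of a background control reporter unit measured by RT-PCR and capillary electrophoresis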
In short: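 Measures reporter mRNA induction in human HepG2 liver cells after 24 h chemical treatment. Transcripts from transiently transfected GAL4-UAS reporter units are amplified, fluorescently labelled and sized by capillary electrophoresis; gain of signal relative to DMSO.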

[11] = molecular target: Nuclear receptor subfamily 4 group A member 2 (Homo sapiens) (UniProt P43354); assay: ATG_NURR1_TRANS: Attagene TRANS-FACTORIAL HepG2 Assay for human Nuclear Receptor Related Protein 1 (NURR1) (AID 2282985); conditions: HepG2 Attagene TRANS reporter, mRNA readout
Nuclear receptor subfamily 4 group A member 2 (Homo sapiens), sequence (P43354 whole entry, looked up, the tested form may be a part): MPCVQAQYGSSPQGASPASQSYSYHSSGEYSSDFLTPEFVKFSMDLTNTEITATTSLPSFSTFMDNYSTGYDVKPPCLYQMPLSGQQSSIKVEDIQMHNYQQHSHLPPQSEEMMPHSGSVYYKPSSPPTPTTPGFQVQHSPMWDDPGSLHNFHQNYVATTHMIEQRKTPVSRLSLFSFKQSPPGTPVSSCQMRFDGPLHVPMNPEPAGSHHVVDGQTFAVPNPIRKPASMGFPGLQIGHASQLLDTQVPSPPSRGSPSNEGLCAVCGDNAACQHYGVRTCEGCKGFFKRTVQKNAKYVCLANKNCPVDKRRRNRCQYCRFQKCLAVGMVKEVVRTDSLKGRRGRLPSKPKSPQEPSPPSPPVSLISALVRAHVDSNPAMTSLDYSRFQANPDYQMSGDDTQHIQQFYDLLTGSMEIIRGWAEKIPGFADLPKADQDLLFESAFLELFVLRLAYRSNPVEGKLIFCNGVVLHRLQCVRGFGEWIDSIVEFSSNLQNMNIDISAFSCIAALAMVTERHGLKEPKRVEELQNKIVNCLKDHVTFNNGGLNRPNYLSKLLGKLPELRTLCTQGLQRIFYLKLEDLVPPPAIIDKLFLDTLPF
In short: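 Transient transfection of HepG2, human liver cells, with multiple GAL4-UAS reporter transcription units. Cells dosed 24 h, RNA isolated, reverse-transcribed, PCR-amplified, FAM-labelled, HpaI-digested, sized by capillary electrophoresis. DMSO served as negative control.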

[12] = molecular target: Transcriptional activator Myb (Homo sapiens) (UniProt P10242); assay: ATG_Myb_CIS: Attagene CIS-FACTORIAL HepG2 Assay for human Myeloblastosis (Myb) Proto-Oncogene Transcription Factor (AID 2282986; active = hit-call score of the fitted dose curve at least 0.9, where 1 is the maximum; inactive = score below 0.9); conditions: HepG2 Attagene CIS-FACTORIAL Myb reporter transcription; actives raise or lower the signal
In short: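 HepG2 cells were transiently transfected with cis-regulated multiple reporter transcription units reflecting endogenous Myb activity, then exposed to compound for 24 hours. Reporter mRNA was measured by RT-PCR with capillary electrophoresis; bidirectional fitting versus DMSO baseline.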

[13] = ATG_NFI_CIS: Attagene CIS-FACTORIAL HepG2 Assay for human Nuclear Factor I (NFI) (AID 2282989; active = hit-call score of the fitted dose curve at least 0.9, where 1 is the maximum; inactive = score below 0.9); conditions: HepG2 cis-regulatory reporter, NFI response element transcription; actives raise or lower the signal
In short: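 Reporter transcription driven by endogenous transcription factors in HepG2 cells; 24 h treatment. Quantitation by labelled RT-PCR fragments on capillary electrophoresis, gain- or loss-of-signal relative to DMSO.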

[14] = molecular target: Myc proto-oncogene protein (Homo sapiens) (UniProt P01106); assay: ATG_Myc_CIS: Attagene CIS-FACTORIAL HepG2 Assay for human Myelocytomatosis (Myc) Proto-Oncogene Transcription Factor (AID 2282990; active = hit-call score of the fitted dose curve at least 0.9, where 1 is the maximum; inactive = score below 0.9); conditions: HepG2, Attagene cis-reporter transcription factor activity; actives raise or lower the signal
In short: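 After 24 h chemical treatment of HepG2 cells carrying multiplexed cis-regulated reporter constructs, reporter transcripts quantified by RT-PCR and capillary electrophoresis of fluorescent fragments. Gain or loss fitted against DMSO baseline.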

[15] = molecular target: Steroid hormone receptor ERR1 (Homo sapiens) (UniProt P11474); assay: ATG_ERRa_TRANS: Attagene TRANS-FACTORIAL HepG2 Assay for human Estrogen-Related Receptor alpha (ERRa) (AID 2282971); conditions: HepG2 Attagene TRANS reporter, ERRa transactivation
In short: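 HepG2 cells were transiently transfected with multiple GAL4-UAS reporter units, then dosed with compound for 24 h. Total RNA was reverse-transcribed, reporter cDNA PCR-amplified and fluorescently labelled, and fragments resolved by capillary electrophoresis; induction was compared with DMSO.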

[16] = ATG_M_19_TRANS: Attagene TRANS-FACTORIAL HepG2 Assay for M19 Transcription Factor (Internal Marker) (AID 2282974); conditions: HepG2 Attagene TRANS-FACTORIAL M19 internal marker reporter
In short: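 HepG2 cells transiently transfected with multiple GAL4-UAS reporter transcription units were exposed to chemicals for 24 h. Reporter mRNA was read by RT-PCR, 6-FAM primer extension, HpaI digestion and capillary electrophoresis; gain of signal fitted relative to DMSO.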

[17] = molecular target: Hepatocyte nuclear factor 4-alpha (Homo sapiens) (UniProt P41235); assay: ATG_HNF4a_TRANS: Attagene TRANS-FACTORIAL HepG2 Assay for human Hepatocyte Nuclear Factor 4 alpha (HNF4a) (AID 2282982); conditions: HepG2 HNF4a transactivation reporter, mRNA readout
Hepatocyte nuclear factor 4-alpha (Homo sapiens), sequence (P41235 whole entry, looked up, the tested form may be a part): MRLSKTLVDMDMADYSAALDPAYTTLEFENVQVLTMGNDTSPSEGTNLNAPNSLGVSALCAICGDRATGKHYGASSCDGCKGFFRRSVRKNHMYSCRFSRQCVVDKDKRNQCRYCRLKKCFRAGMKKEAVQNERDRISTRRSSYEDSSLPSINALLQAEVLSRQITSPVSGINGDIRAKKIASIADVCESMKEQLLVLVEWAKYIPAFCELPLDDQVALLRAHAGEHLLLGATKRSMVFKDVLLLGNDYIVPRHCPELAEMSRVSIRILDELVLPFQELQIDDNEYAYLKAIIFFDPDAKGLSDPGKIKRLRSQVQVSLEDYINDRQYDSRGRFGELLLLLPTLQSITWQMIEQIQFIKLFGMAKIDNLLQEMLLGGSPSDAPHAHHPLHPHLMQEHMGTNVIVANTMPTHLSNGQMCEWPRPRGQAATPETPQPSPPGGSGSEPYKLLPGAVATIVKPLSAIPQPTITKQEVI
In short: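 Readout is fluorescent reporter-transcript fragments resolved by capillary electrophoresis after RT-PCR from HepG2 cells dosed for 24 h. Cells carried transfected GAL4-UAS reporter constructs measuring exogenous NR-GAL4 chimera activity; DMSO served as baseline.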

[18] = molecular target: Nuclear respiratory factor 1 (Homo sapiens) (UniProt Q16656); assay: ATG_NRF1_CIS: Attagene CIS-FACTORIAL HepG2 Assay for human Nuclear Respiratory Factor 1 (NRF1) Orphan Gene (AID 2282987; active = hit-call score of the fitted dose curve at least 0.9, where 1 is the maximum; inactive = score below 0.9); conditions: HepG2 NRF1 cis-element reporter, Attagene multiplex; actives raise or lower the signal
In short: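 HepG2 cells transiently transfected with multiple reporter transcription units under cis-regulatory promoter control, so endogenous transcription-factor activity is read. After 24 h compound exposure, reporter mRNA quantified by RT-PCR, fluorescent labelling, HpaI digestion and capillary electrophoresis; bidirectional fitting versus DMSO.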

[19] = molecular target: Oxysterols receptor LXR-alpha (Homo sapiens) (UniProt Q13133); assay: ATG_LXRa_TRANS: Attagene TRANS-FACTORIAL HepG2 Assay for human Liver X Receptor alpha (LXRa) (AID 2282980); conditions: HepG2 Attagene TRANS reporter, LXRa transactivation
Oxysterols receptor LXR-alpha (Homo sapiens), sequence (Q13133 whole entry, looked up): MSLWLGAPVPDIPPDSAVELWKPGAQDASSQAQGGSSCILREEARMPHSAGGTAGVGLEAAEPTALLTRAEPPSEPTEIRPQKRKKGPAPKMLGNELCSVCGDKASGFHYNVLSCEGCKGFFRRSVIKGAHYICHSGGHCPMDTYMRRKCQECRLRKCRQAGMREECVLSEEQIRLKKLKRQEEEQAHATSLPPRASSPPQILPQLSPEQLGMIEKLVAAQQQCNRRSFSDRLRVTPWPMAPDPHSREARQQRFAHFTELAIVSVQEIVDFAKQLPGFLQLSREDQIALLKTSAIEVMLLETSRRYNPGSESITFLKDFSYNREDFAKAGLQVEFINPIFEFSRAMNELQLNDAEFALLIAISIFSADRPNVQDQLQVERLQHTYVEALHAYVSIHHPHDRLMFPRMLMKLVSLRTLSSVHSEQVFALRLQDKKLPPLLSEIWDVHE
In short: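 Transient HepG2 transfectants, 24 h dosing, RT-PCR/CE mRNA reporter quantitation; gain-of-signal vs DMSO.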

[20] = molecular target: Estrogen receptor (Homo sapiens) (UniProt P03372); assay: ATG_ERa_TRANS: Attagene TRANS-FACTORIAL HepG2 Assay for human Estrogen Receptor alpha (ERa) (AID 2282970); conditions: HepG2 Attagene TRANS ERa GAL4 reporter, mRNA
Estrogen receptor (Homo sapiens), sequence (P03372 whole entry, looked up, the tested form may be a part): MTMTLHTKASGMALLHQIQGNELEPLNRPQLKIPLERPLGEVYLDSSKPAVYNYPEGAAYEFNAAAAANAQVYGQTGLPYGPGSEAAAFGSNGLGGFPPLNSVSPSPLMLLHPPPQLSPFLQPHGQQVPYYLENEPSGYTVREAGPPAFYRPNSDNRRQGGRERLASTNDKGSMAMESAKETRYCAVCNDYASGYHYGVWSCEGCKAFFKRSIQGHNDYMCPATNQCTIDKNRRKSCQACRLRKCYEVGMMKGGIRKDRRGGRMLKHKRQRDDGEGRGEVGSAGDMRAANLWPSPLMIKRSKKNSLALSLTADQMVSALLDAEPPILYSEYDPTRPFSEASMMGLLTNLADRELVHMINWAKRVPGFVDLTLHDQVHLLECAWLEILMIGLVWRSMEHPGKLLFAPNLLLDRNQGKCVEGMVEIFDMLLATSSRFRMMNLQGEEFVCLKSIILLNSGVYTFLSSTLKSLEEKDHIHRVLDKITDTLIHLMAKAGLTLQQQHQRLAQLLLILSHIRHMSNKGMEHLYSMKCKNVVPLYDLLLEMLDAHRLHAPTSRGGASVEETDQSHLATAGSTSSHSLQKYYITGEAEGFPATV
In short: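 Transactivation via ERa-Gal4 chimera in HepG2; 24 hour incubation; reporter mRNA detected by fluorescence RT-PCR and capillary electrophoresis.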

Measured: AC50

CC1(C)COP(Oc2ccccc2)OC1
not listed: [15] | [16] | [17] | [18] | [19] | [20]
inactive: all other assays above

CCCCOP(=O)(CCCC)OCCCC
not listed: [8] | [9] | [11] | [14] | [19] | [20]
inactive: all other assays above

O=C(CCl)NCO
not listed: [3] | [6] | [7] | [9] | [20]
inactive: all other assays above

CCOC(=O)Cc1ccccc1
not listed: [5] | [6] | [15] | [17] | [20]
inactive: all other assays above

CC(C)(c1ccc(O)c(-c2ccccc2)c1)c1ccc(O)c(-c2ccccc2)c1
active: [2] 4.92 µM
not listed: [3] | [4] | [5] | [8] | [15] | [16] | [17] | [19]
inactive: all other assays above

ClCc1ccccc1CCl
active: [2] 12.6 µM | [14] 33.4 µM
inactive: [1] | [20] | [19] | [8] | [17] | [9] | [10] | [12] | [18] | [13]

O=C(N[C@H]1CN2CCC1CC2)c1ccc2c(c1)OCCO2
not listed: [7] | [9] | [11] | [15] | [16] | [17] | [19] | [20]
inactive: all other assays above

CN(N=O)c1ccc([N+](=O)[O-])cc1
inactive: [1] | [20] | [2] | [16] | [7] | [9] | [10] | [11] | [18] | [13] | [14]

CCOP(=S)(OCC)OP(=S)(OCC)OCC
not listed: [5] | [9] | [15] | [19] | [20]
inactive: all other assays above
